# Laboratory results: PubChem BioAssay (NCI)
# This is part of a sample that, as a whole, favours compounds with a hit. Of some 83,000 tested, about 20% had one in any assay.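 Assay: single dose, 48 h. Readout: percent growth (0 = no net growth; negative = cell death). Active: <10.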 Unmarked numbers belong to inactive results. The source made the active and inactive calls.
# How the values were obtained:
# Experiment in all cases: NCI-60 one-dose screen, 48 h (100 = growth as untreated, 0 = no growth, -100 = all killed)
# Conditions in all cases: 10 µM unless noted
# DU-145 prostate = tested on: DU-145 prostate
# K-562 leukemia = tested on: K-562 leukemia
# MALME-3M melanoma = tested on: MALME-3M melanoma
# MDA-MB-231 breast = tested on: MDA-MB-231 breast
# RXF 393 renal = tested on: RXF 393 renal
# SF-268 CNS = tested on: SF-268 CNS
# SF-295 CNS = tested on: SF-295 CNS
# SF-539 CNS = tested on: SF-539 CNS
# UACC-257 melanoma = tested on: UACC-257 melanoma
# M14 melanoma = tested on: M14 melanoma
# HCT-15 colon = tested on: HCT-15 colon
# HT29 colon = tested on: HT29 colon
# SNB-75 CNS = tested on: SNB-75 CNS
# SNB-19 CNS = tested on: SNB-19 CNS
# U251 CNS = tested on: U251 CNS
# PC-3 prostate = tested on: PC-3 prostate
# SK-MEL-5 melanoma = tested on: SK-MEL-5 melanoma
# UACC-62 melanoma = tested on: UACC-62 melanoma
# LOX IMVI melanoma = tested on: LOX IMVI melanoma
# SK-MEL-28 melanoma = tested on: SK-MEL-28 melanoma
SMILES,growth (DU-145 prostate),growth (K-562 leukemia),growth (MALME-3M melanoma),growth (MDA-MB-231 breast),growth (RXF 393 renal),growth (SF-268 CNS),growth (SF-295 CNS),growth (SF-539 CNS),growth (UACC-257 melanoma),growth (M14 melanoma),growth (HCT-15 colon),growth (HT29 colon),growth (SNB-75 CNS),growth (SNB-19 CNS),growth (U251 CNS),growth (PC-3 prostate),growth (SK-MEL-5 melanoma),growth (UACC-62 melanoma),growth (LOX IMVI melanoma),growth (SK-MEL-28 melanoma)
CCCCn1c(=O)c(/C=C/C(=O)/C=C/c2ccc(O)c(OC)c2)cc2ccc(Cl)cc21,19.3%,6.69% (active),30.2%,-11.2% (active),-15.4% (active),29.9%,30.2%,52.6%,32.1%,5.1% (active),9.41% (active),-41.7% (active),54.8%,38.3%,3.33% (active),27.2%,3.38% (active),2.4% (active),-51.3% (active),38.8%
O=C1C(=O)c2c(nc3ccc(C(F)(F)F)cn23)-c2ccccc21,-96.3% (active),-41.9% (active),-97.3% (active),-22.7% (active),-94.8% (active),-78.7% (active),-96.5% (active),-97.4% (active),-97.1% (active),-79.5% (active),-67.4% (active),-9.93% (active),-97% (active),-84.4% (active),-96% (active),-85% (active),-99.2% (active),-82.4% (active),-65.4% (active),-84.3% (active)
O=C(/C(=C/c1ccc([N+](=O)[O-])cc1)SCc1ccc(Cl)cc1)c1ccc(F)cc1,86.3%,1.3% (active),85.7%,56.3%,92%,76.1%,84.9%,88.6%,92.5%,47.3%,-16.5% (active),-2.26% (active),82.3%,35.6%,-9.2% (active),41.4%,69.9%,33.8%,-18.3% (active),95.8%
O=C(Nc1cc(Nc2ncccc2-c2ncnc3nc[nH]c23)ccc1F)c1cc(C(F)(F)F)cc(C(F)(F)F)c1,20.9%,-13.7% (active),-58.4% (active),-51.3% (active),-63.4% (active),21.8%,-52.8% (active),-56% (active),-0.588% (active),-41.7% (active),-67% (active),-23.8% (active),-39.5% (active),13.7%,-12.1% (active),-45.1% (active),-17.5% (active),-23.6% (active),-69.4% (active),-66.1% (active)
C=C(C)[C@@H]1CC[C@]2(C(=O)OCCOCCOCC[P+](c3ccccc3)(c3ccccc3)c3ccccc3)CC[C@]3(C)[C@H](CC[C@@H]4[C@@]5(C)CC[C@H](C)C(C)(C)[C@@H]5CC[C@]43C)[C@@H]12,-92.1% (active),-65.7% (active),-79.4% (active),-74% (active),-85.3% (active),-74.5% (active),-87.5% (active),-90.3% (active),-88.1% (active),-77.4% (active),-86.7% (active),-81.6% (active),-90% (active),-72.2% (active),-83.5% (active),-84.9% (active),-98% (active),-77.8% (active),-86.3% (active),-80% (active)
COc1ccc2c(c1)/C(=C1\S/C(=N/c3nnc(C)s3)NC1=O)C(=O)N2Cc1ccc(Cl)cc1,52.4%,38.3%,72.5%,89.5%,75.8%,46%,14.9%,48.7%,83.6%,45.6%,28%,54.7%,71%,35.7%,26%,36.6%,30.9%,32.8%,39.4%,49.2%
N#Cc1c(-c2ccc(F)cc2)nc(N=Nc2c(O)[nH]c3ccc(Cl)cc23)nc1N1CCOCC1,40%,62.4%,38%,26.9%,8.65% (active),41.4%,13.9%,2.98% (active),57.3%,51.5%,71.7%,37.9%,-6.94% (active),39.8%,15.8%,61%,29.6%,35.1%,24.5%,46.8%
COc1ccc(/C=C/C(=O)/C=C(/C=C/c2ccc(OC)c(OC)c2)OB(F)F)cc1OC,35.1%,17.4%,25.4%,21%,-10.8% (active),34.9%,69.4%,28.8%,59.1%,11.1%,0.848% (active),3% (active),76.8%,52.9%,8.37% (active),31.5%,56.6%,52.6%,5.12% (active),29.6%
